Source: PubChem BioAssay
D1 allo mod: D1 dopamine receptor (human) allosteric modulation | HEK293 D1, CRE-luciferase, dopamine EC30 potentiation; actives deviate in either direction | B-score at 10 µM | P21728 | 5.9% of 58,000 active;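 active = luminescence count or its row- and column-corrected plate score outside the 99.7% band of the plate's sample wells, on either side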
Target sequence (P21728 whole entry, looked up): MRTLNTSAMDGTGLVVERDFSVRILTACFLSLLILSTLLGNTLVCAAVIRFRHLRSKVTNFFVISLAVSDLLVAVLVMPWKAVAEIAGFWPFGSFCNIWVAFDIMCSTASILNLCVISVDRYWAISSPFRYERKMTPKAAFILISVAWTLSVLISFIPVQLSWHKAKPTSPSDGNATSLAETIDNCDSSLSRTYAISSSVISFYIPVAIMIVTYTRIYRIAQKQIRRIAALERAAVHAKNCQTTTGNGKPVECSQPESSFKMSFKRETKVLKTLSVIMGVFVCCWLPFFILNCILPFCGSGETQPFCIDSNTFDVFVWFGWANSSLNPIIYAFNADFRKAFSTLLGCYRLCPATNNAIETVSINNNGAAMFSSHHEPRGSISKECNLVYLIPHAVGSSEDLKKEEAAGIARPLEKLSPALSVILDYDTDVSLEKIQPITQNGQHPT
DAT uptake mod: human DAT dopamine uptake with cocaine, either direction | Q01959 | LLC-PK1 hDAT cells, [14C]-dopamine uptake with cocaine IC80; actives deviate in either direction | B-score at 10 µM | 1.3% of 110,000 active;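 active = Z score or B-score, a plate-position-corrected score, falls beyond the plate's 99.7% confidence bounds, in either direction; inactive = both scores lie inside the 99.7% bounds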;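 note: scored against the spread of the other compound wells on the same plate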
CYP2C19 inhib: blocks human cytochrome P450 2C19. P33261. CYP2C19 Supersomes, luciferin-H EGE luminescence, 30 min. inhibition, % at 5 µM. 21% of 96,000 active. AID 778;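 active = CYP2C19 inhibition above a set limit at 5 µM in the primary screen, cut at about 50% in these data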;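 note: plate controls were negative control wells for no effect and 2.5 mM tranylcypromine positive control for full effect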
CYP2C9 act: increases human cytochrome P450 2C9 activity; P11712; recombinant CYP2C9, luciferin-H conversion, luminescence; active compounds read high; factor 1 = untreated enzyme, 0 = blocked; activation factor at 5 µM; 1.4% of 96,000 active;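 active = activation factor of 2 or more for CYP2C9 at a 5 µM dose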;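 note: 0 = sulfaphenazole-blocked wells and 1 = vehicle-only wells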
CYP2C19 activ: cytochrome P450 2C19 (human) activation; 96,000 tested, under 10 active; P33261; activation factor at 5 µM; recombinant CYP2C19, luciferin-H EGE luminescence; active compounds read high; 0 = fully inhibited enzyme, 1 = untreated enzyme;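 active = activation factor of at least 2 at 5 µM in the primary screen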;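 note: 0 = wells with 2.5 mM tranylcypromine and 1 = vehicle-only wells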
CYP2C9 inhib: blocks human cytochrome P450 2C9. P11712. CYP2C9 Supersomes, luciferin-H conversion, luminescence. inhibition, % at 5 µM. 20% of 96,000 active;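 active = blocking of liver enzyme CYP2C9 beyond about 50% at 5 µM, limit read from the data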
* hit, by the source's call; . = no result given. In the library only some 28% were active in any assay of this set; here they are far more common.

SMILES	D1 allo mod	DAT uptake mod	CYP2C19 inhib	CYP2C9 act	CYP2C19 activ	CYP2C9 inhib
C=CCNCc1cccn1-c1sc2c(c1C#N)CCCC2	-0.381	1.21	3.1	1.1	1	-6.2
CC(=O)c1ccc(OCCCC(=O)NCC(c2ccco2)N(C)C)cc1 (configuration not stated)	.	0.378	80.8*	0.4	0.2	62.7*
CCN(CC(=O)NCc1ccccn1)S(=O)(=O)c1ccc(Cl)cc1	-0.23	-0.0245	40.3	0.9	0.6	5.4
CCC(C)NC(=O)N[C@@H](CCSC)C(=O)OC (some centres not stated)	.	-1.84	-8.6	0.9	1.1	8.7
CN1/C(=C\C=Nc2ccccc2)C(C)(C)c2ccccc21	.	0.258	0.7	1	1	1.1
COc1ccc(OC(=O)c2ccncc2)cc1	-0.162	0.027	77.3*	0.4	0.2	57.2*
COCCCNC(=O)CCCn1c(=O)c2ccccc2n(CC(=O)Nc2c(C)cc(C)cc2C)c1=O	-6.96*	.	.	.	.	.
O=C(Nc1ccccc1C(=O)N1CCOCC1)C1CCCO1 (configuration not stated)	0.137	0.465	-6.8	1.2	1.1	-15.7
O=C(CN(c1ccc(Cl)cc1)S(=O)(=O)c1ccccc1)N1CCN(c2ccccc2)CC1	.	-0.0918	97.4*	0.1	0	92.1*
Cc1nc(C(=O)Nc2ccc(Cl)cc2)nn1-c1ccc([N+](=O)[O-])cc1	.	-0.332	-7.8	0.9	1.1	13.3
CC(=O)Nc1ccc2nc(SCC(=O)O)sc2c1	0.415	-0.124	-16.5	1.1	1.2	-11.7
N#Cc1c2c(c(=S)n(-c3ccccc3)c1N)CCCC2	0.867	0.522	22.0	0.4	0.8	57.0*
O=S(=O)(Nc1ncn[nH]1)c1ccc(Cl)cc1	.	.	82.9*	1	0.2	1.2
CCOc1cc(-c2nn3cnnc3s2)cc(OCC)c1OCC	1.78	0.124	30.7	0.9	0.7	11.7
COc1ccccc1NC(=O)Nc1ccnn1C1CCCCC1	-1.66	-0.17	56.2*	0.6	0.4	44.2
COc1ccc(N2C(C(C)=O)=NN(c3ccccc3)C2c2cccs2)cc1 (configuration not stated)	.	1.38*	43.3	0.4	0.6	56.0*
O=C(O)Cn1c(CC(=O)N2CCCC2)nc2ccccc21	0.404	-0.583	6.1	0.7	0.9	27.1
CC(C)(C)C(=O)Nc1nc(=S)ss1	.	-0.0079	33.3	0.1	0.7	92.0*
O=C(NC1CCCCC1)N1CCN(C(=O)c2ccco2)CC1	.	-1.37	8.2	0.9	0.9	5.3
COc1ccccc1-n1cnnc1SC1CCOC1=O (configuration not stated)	0.894	-0.128	10.8	0.7	0.9	34.3
Cc1ccc(O)c(NC(=O)c2cccc(NC(=O)c3ccco3)c2)c1	.	0.0375	52.9*	1	0.5	2.3
COCOc1ccc(C=O)cc1OCOC	.	0.376	.	.	.	.
N#CCCSc1nc(N2CCOCC2)c2c(c1C#N)CCCC2	.	-0.69	91.1*	0	0.1	97.0*
Cc1sc(NC(=O)CSC2=NCCS2)nc1-c1ccccc1	.	-0.001	35.5	0.6	0.6	41.9
CCC1(CC)C(=O)NN(c2ccccc2)C1=O	.	-0.117	.	.	.	.
SMILES	D1 allo mod	DAT uptake mod	CYP2C19 inhib	CYP2C9 act	CYP2C19 activ	CYP2C9 inhib
COc1ccc(CCNC(=O)C2CCN(C(=O)N(C)C)CC2)cc1OC	1.53	-0.268	6.9	1.1	0.9	-12.5
Cc1cccc(NC(=O)c2snc3c(=O)[nH]cnc23)c1	-0.552	0.00964	33.5	0.5	0.7	51.7*
COc1cccc(N2CCN(C(=O)NC3CCCCC3)CC2)c1	0.185	0.401	30.0	0.4	0.7	56.2*
Cc1ccc(SCC(=O)Nc2cccc(C(=O)NC(C)(C)C)c2)cc1	.	1.36	27.0	0.4	0.7	57.8*
N#Cc1c(-c2ccco2)nc(SCc2ccc(F)cc2)[nH]c1=O	-0.735	0.0251	26.0	0.4	0.7	63.1*
Cn1c(NC(=O)c2ccco2)cc(=O)n(C)c1=O	0.16	7.87*	1.7	1	1	4.0
Cc1ccc2[nH]c3c(c2c1)CN(C(=O)CN1CCCc2ccccc21)CC3	.	1.26	38.8	1	0.6	4.8
COC(=O)Cn1nc(C)c2ccccc2c1=O	.	-0.725	.	.	.	.
CC1(C)CC(=O)C2=C(C1)Nc1ccccc1NC2c1ccc2c(c1)OCO2 (configuration not stated)	0.622	-0.352	6.6	1	0.9	-0.4
O=C1C(c2ccccc2)SC(=Nc2ccccc2)N1S(=O)(=O)c1ccccc1 (configuration not stated)	.	-0.176	4.4	1	1	-4.9
N#Cc1c(C#N)c(-c2ccccc2)n(-c2ccccc2)c1N	.	-0.492	-6.6	0.9	1.1	8.0
Cn1c(CSc2nc3ccccc3s2)nc2ccccc21	0.0296	0.796	98.1*	0.2	0	77.8*
N#Cc1c(NC(=O)CSc2ncccn2)oc(-c2ccccc2)c1-c1ccccc1	.	-0.0842	.	.	.	.
C/C=C/C(=O)Nc1ccccc1Br	.	-1.41	7.1	1	0.9	-1.0
CCOC(=O)N1CCC(NC(=O)c2cnn3c(C(F)(F)F)cc(-c4cccc(OC)c4)nc23)CC1	0.38	0.369	60.6*	0.4	0.4	57.5*
O=C(COC(=O)C1COc2ccccc2O1)NC(=O)NC1CCCC1 (configuration not stated)	0.948	0.968	-22.1	1.1	1.2	-6.1
Cc1cc(C(=O)N2CCCCCC2)cs1	0.882	0.89	57.9*	1.1	0.4	-6.9
CC1CC(C)CN(CC(=O)N2CCc3[nH]c4ccccc4c3C2)C1 (configuration not stated)	1.09	0.257	65.5*	0.5	0.3	48.5
COc1ccc(NC(=O)c2cccnc2N2CCCC2)cc1	.	1.39	-5.1	0.1	1.1	94.1*
CCOc1ccccc1C(=O)OCC(=O)Nc1ccc(N2CCCCC2)cc1	.	-0.251	2.6	0.8	1	21.8
COc1ccc(OC)c(NC(=O)c2cc(-c3ccc(C)cc3O)n[nH]2)c1	-0.00377	0.361	9.6	2.9*	0.9	-191.9
